# Measured values published in PubChem BioAssay (NCATS).
# Inconclusive results are not listed. Where a call stands in place of a potency, no number is given. The source made the active and inactive calls. Unless noted, calls follow the shape of the dose curve; as a rule, active = well fitted curve in the direction sought with a large enough effect; inconclusive = small, poorly fitted or top-dose-only effect, or another doubt; inactive = no such curve, though single readings can be large; an effect the other way counts as inactive or inconclusive.
# Tests used:
# [1] = Nrf2 qHTS screen for inhibitors: Validation (AID 493153; active = well fitted inhibition curve with a large enough effect in the main read-out, with a control signal flat, not every such curve was filed as active); details: A549 ARE-Fluc reporter, 18-24 h; Potency: luciferase luminescence; viability change: measured here: cytotoxicity max response; luciferase luminescence, at 46.1 µM (top of the series)
# In short: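 A549 cells carrying an ARE-driven firefly luciferase reporter, in 5% FBS OPTI-MEM, were treated with compounds in concentration-response for 18-24 h at 37°C. Viability was read by CellTiter-Fluor fluorescence, then Nrf2 activity by luciferase luminescence.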
# [2] = qHTS for Inhibitors of Cell Surface uPA Generation: Validation Assay (AID 493164); details: mouse cells, plasminogen activation; series mostly up to 38.3 µM;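 also: RAW 264.7 macrophage cells exposed to compound for 18 h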
# In short: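 RAW 264.7, 4000 cells/well, o/n plating; cpd 7-pt 1:5 dilution 2.45 nM–38.3 uM final; 18 h, 37 C/5% CO2; ATP-Lite, 5 s luminescence exposure.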
# [3] = biological target: Galactokinase (Homo sapiens) (UniProt P51570); experiment: qHTS Validation Assay for Inhibitors of Human Galactokinase (GALK) (AID 493189); details: purified human GALK enzyme activity, qHTS 7-point titration; series mostly up to 57.5 µM; also: potency is read from the fitted curve at half-maximal effect
# In short: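 5 nM GALK / 100 uM galactose / 35 uM ATP, 20 mM HEPES pH8.0, 5 mM MgCl2, 60 mM NaCl, 1 mM DTT, 0.01% BSA (final). RT 1 h; Kinase-Glo Plus luminescence.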
# [4] = Validation screen for small molecules that induce DNA re-replication in SW480 colon adenocarcinoma cells (AID 504364); details: DNA re-replication phenotype (high-content imaging); series mostly up to 46.1 µM
# In short: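 SW480 cells seeded at 250 per well were exposed to compound or DMSO for 48 hr at 37 C, 5% CO2, then stained with Hoechst for 40 min. DNA content per nucleus was imaged (405 nm ex, 500-530 nm em).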
# [5] = biological target: Peptidyl-prolyl cis-trans isomerase NIMA-interacting 1 (Homo sapiens) (UniProt Q13526); experiment: qHTS Validation Assay to Find Inhibitors of Pin1 (AID 504536; active = well fitted inhibition curve with a large enough effect in the polarisation, with a control signal flat, not every such curve was filed as active; the % refers to the polarisation; also: potency is read from the fitted curve at half-maximal effect); details: Pin1 fluorescence polarization peptide binding assay; series mostly up to 57.5 µM
# In short: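 Fluorescence polarization competition: compounds (titration) displace HiFluor-488-labeled Pin1-1b peptide from Pin1 (0.3 uM final) in pH 7.5 HEPES buffer with DTT, 10 min at room temperature; %Activity normalized to no-enzyme wells, curves fitted.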
# [6] = biological target: Phosphoglycerate kinase, glycosomal (Trypanosoma brucei brucei) (UniProt P07378); experiment: qHTS Validation Assay to Find Inhibitors of Phosphoglycerate Kinase (AID 504547); details: enzymatic PGK inhibition, coupled luminescence read-out; series mostly up to 57.5 µM; also: potency is read from the fitted curve at half-maximal effect
# In short: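 PGK activity was coupled to GAPDH (100nM final), which generates the unstable substrate 1,3-bisphosphoglycerate in-well. Reactions ran 60 minutes at room temperature in 100mM TEA pH 7.6, 5mM MgCl2, 0.01% Tween-20, then Kinase-Glo Plus luminescence was read.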
# [7] = biological target: Ubiquitin carboxyl-terminal hydrolase 1 (Homo sapiens) (UniProt O94782); experiment: Inhibitors of USP1/UAF1: Pilot qHTS (AID 504865); details: purified USP1/UAF1, Ub-rhodamine cleavage fluorescence; series mostly up to 114 µM; also: nearly all actives have a fitted effect of over 35% in size; also: potency is read from the fitted curve at half-maximal effect
# In short: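 In 50mM HEPES pH 7.8 containing 0.5mM EDTA, 1mM TCEP, 0.1 mg/ml BSA and 0.01% Tween-20, 1nM USP1/UAF1 is exposed to compound for 15 min, then Ub-Rho (150nM final) is added and fluorescence is read over time.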
# [8] = qHTS for Inhibitors of ATXN expression: Validation (AID 588378); details: cell-based ATXN2 expression reporter assay, luminescence; series mostly up to 57.1 µM; also: nearly all actives have a fitted effect of over 75% in size
# In short: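 Compounds were pinned onto attached HEK293 cells carrying an ATXN2-firefly luciferase construct and incubated 24 hrs at 37 degrees C. Each well then received a fluorescent viability reagent followed by luciferase substrate for end-point luminescence.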
# [9] = biological target: phosphoglycerate mutase (Leishmania major) (UniProt Q4Q090); experiment: qHTS Validation Assay to Find Inhibitors of Phosphoglycerate Mutase (AID 504548); details: biochemical enzyme activity; Potency: inhibition qHTS; series mostly up to 57.5 µM
# In short: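 Lm PGAM 1.25nM final; 100 mM TEA pH 7.6, 5 mM MgCl2, 0.01% Tween-20; 45 min RT; Kinase-GloPlus, 10 min; end-point luminescence. Enzyme-free wells as negative controls.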
# [10] = qHTS for Inhibitors of ATXN expression: Validation of Cytotoxic Assay (AID 588349); details: cytotoxicity counter-screen for ATXN expression inhibitors, cell viability; series mostly up to 57.1 µM
# In short: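 HEK293 cells were dosed with titrated compounds for 72 hr at 37 degrees C. Viability was read by CellTiter Glo luminescence, with intracellular ATP as the marker of cell survival.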
# Chain of phosphoglycerate mutase (Leishmania major) (Q4Q090 1-553): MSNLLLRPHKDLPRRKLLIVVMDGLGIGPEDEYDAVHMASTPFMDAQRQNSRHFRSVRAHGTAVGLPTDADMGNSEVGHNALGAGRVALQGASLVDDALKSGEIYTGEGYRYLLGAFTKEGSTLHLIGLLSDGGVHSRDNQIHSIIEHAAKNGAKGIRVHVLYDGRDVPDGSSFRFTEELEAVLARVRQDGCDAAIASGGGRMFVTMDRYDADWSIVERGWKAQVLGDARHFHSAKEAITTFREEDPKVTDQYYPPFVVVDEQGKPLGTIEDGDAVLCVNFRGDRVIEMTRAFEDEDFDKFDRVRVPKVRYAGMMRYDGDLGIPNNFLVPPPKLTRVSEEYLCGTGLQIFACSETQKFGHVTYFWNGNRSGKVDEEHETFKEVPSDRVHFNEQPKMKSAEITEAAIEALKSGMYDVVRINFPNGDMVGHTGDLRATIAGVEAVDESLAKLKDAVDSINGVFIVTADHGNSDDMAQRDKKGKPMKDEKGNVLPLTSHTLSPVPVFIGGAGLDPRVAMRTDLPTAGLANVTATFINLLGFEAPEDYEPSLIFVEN
# Chain of Peptidyl-prolyl cis-trans isomerase NIMA-interacting 1 (Homo sapiens) (Q13526 whole entry, looked up): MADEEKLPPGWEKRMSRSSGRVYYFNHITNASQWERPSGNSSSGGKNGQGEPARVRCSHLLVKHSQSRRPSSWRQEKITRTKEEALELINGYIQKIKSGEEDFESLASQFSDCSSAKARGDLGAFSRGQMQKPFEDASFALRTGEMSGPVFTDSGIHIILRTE
# Chain of Phosphoglycerate kinase, glycosomal (Trypanosoma brucei brucei) (P07378 whole entry, looked up): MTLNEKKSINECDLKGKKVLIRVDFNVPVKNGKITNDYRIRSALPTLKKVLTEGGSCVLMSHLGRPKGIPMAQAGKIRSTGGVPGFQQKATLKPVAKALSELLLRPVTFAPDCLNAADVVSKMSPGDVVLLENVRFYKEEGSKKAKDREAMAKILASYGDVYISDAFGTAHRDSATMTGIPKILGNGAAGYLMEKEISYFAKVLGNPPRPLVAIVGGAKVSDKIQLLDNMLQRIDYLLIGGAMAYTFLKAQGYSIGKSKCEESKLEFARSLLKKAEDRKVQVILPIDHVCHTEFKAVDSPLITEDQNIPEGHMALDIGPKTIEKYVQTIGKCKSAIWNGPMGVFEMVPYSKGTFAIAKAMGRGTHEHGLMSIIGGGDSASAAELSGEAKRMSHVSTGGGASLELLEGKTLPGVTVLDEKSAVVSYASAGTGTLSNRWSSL
# Chain of Ubiquitin carboxyl-terminal hydrolase 1 (Homo sapiens) (O94782 whole entry, looked up): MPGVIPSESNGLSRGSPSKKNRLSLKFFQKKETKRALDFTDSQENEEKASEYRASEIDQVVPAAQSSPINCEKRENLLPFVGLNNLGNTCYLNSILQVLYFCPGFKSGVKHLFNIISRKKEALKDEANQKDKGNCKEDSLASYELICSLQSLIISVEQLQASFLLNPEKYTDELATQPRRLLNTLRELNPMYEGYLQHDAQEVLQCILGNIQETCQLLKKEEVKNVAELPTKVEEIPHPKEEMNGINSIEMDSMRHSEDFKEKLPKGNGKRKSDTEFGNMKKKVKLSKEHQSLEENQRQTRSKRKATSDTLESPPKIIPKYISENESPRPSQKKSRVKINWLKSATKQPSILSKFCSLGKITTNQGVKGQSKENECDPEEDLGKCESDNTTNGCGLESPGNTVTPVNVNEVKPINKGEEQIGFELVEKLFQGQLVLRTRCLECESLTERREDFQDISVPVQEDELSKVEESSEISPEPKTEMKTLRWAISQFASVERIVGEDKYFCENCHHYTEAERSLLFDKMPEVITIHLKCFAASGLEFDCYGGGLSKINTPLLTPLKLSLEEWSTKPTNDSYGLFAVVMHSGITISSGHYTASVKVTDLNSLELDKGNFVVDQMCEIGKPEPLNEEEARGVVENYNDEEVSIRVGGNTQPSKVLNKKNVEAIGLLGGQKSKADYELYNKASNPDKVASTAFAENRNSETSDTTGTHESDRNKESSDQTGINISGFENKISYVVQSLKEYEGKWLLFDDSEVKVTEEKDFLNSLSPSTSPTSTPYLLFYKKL
# Chain of Galactokinase (Homo sapiens) (P51570 whole entry, looked up): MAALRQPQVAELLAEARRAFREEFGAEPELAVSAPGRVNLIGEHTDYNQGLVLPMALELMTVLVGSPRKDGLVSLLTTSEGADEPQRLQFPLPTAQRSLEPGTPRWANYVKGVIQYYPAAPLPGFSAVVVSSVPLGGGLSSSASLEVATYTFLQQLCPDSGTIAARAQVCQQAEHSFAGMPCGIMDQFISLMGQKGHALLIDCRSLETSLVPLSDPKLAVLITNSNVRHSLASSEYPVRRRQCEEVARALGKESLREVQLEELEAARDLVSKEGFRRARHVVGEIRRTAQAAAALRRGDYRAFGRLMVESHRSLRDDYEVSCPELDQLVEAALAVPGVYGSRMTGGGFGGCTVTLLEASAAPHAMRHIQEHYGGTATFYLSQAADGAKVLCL
SMILES,Potency [1],viability change [1],outcome [2],Potency [3],Potency [4],Potency [5],Potency [6],Potency [7],Potency [8],Potency [9],Potency [10]
CC(=O)O[C@H]1CC2(C)[C@@H](C[C@@H](O)[C@H]3[C@@]4(C)CC[C@@H](O)[C@@H](C)[C@@H]4CC[C@@]32C)C1=C(CCC=C(C)C)C(=O)O (stereo partly drawn),inactive,-4.76%,inactive,inactive,inactive,inactive,inactive,inactive,inactive,–,–
NC1CCN(O)C1=O (stereo not drawn),inactive,4.05%,inactive,inactive,inactive,inactive,inactive,–,inactive,inactive,inactive
CC(=O)N[C@@H](Cc1c[nH]c2ccccc12)C(=O)OCc1cc(C(F)(F)F)cc(C(F)(F)F)c1,inactive,0.548%,inactive,inactive,inactive,inactive,inactive,20 µM (active),inactive,–,–
O=C(O)C1=CC(=C(c2ccc(O)c(C(=O)O)c2)c2ccc(O)c(C(=O)O)c2)C=CC1=O,inactive,-5.86%,inactive,14.1 µM (active),inactive,0.675 µM (active),0.0757 µM (active),8.91 µM (active),inactive,–,inactive
CC1C(=O)N(C)C(=O)c2nc[nH]c21 (stereo not drawn),inactive,-0.209%,inactive,inactive,inactive,inactive,inactive,inactive,inactive,inactive,–
Cn1cc(C(F)(F)F)nc1-c1ccc(OCC(O)CNCCOc2ccc(O)c(C(N)=O)c2)cc1 (stereo not drawn),inactive,6.58%,inactive,inactive,inactive,inactive,inactive,inactive,inactive,inactive,–
N[C@@H](Cc1c[nH]c2ccccc12)C(=O)O,inactive,-4.03%,inactive,inactive,inactive,inactive,inactive,inactive,inactive,–,inactive
Cc1nc(N=Nc2ccc(C(=O)O)cc2)c(COP(=O)(O)O)c(C=O)c1O,inactive,-9.24%,inactive,inactive,inactive,26.9 µM (active),inactive,22.4 µM (active),inactive,inactive,–
COc1cc(N)c(Cl)cc1C(=O)OCCN1CCCCC1,inactive,-3.02%,inactive,inactive,inactive,inactive,inactive,inactive,inactive,–,inactive
COc1ccc2c(c1)CCC1C2CC[C@@]2(C)C1CC[C@@H]2NCCCCCCN1C(=O)C=CC1=O (stereo partly drawn),inactive,-5.2%,inactive,inactive,inactive,inactive,inactive,–,inactive,inactive,inactive
N[C@@H](CCC(=O)N[C@H](CSN=O)C(=O)NCC(=O)O)C(=O)O,inactive,5.63%,inactive,inactive,inactive,inactive,inactive,inactive,inactive,–,inactive
O=c1ccc2c(OCCCCc3ccccc3)c3ccoc3cc2o1,inactive,4.36%,inactive,inactive,inactive,inactive,inactive,inactive,inactive,–,inactive
CN1CCN(c2nc3cc(C(F)(F)F)ccc3n3cccc23)CC1,inactive,3.07%,inactive,inactive,inactive,inactive,inactive,inactive,–,–,–
CCCCCCCCCC(=O)NC(CN1CCOCC1)[C@H](O)c1ccccc1 (stereo partly drawn),inactive,-4.61%,inactive,inactive,inactive,inactive,inactive,inactive,–,–,inactive
O=c1ccn([C@@H]2O[C@H](COP(=O)(O)OP(=O)(O)O)[C@@H](O)[C@H]2O)c(=O)[nH]1,inactive,3.88%,inactive,inactive,inactive,inactive,inactive,inactive,inactive,–,inactive
O=C(O)C1=CCCNC1,inactive,5.73%,inactive,inactive,inactive,inactive,inactive,inactive,inactive,inactive,–
O=C(O)CCC(=O)N1CCCC1C(=O)O (stereo not drawn),inactive,-2.91%,inactive,inactive,inactive,inactive,inactive,inactive,inactive,inactive,–
c1ccc(C2CN3CCSC3=N2)cc1 (stereo not drawn),inactive,5.53%,inactive,inactive,inactive,inactive,inactive,inactive,inactive,inactive,–
C=CC1(C)CC(=O)C2(O)C(C)(O1)C(OC(C)=O)C(O)C1C(C)(C)CCC(O)C12C (stereo not drawn),inactive,4.77%,inactive,inactive,inactive,–,inactive,inactive,inactive,inactive,inactive
Cc1nc(N=Nc2ccc(S(=O)(=O)O)cc2S(=O)(=O)O)c(COP(=O)(O)O)c(C=O)c1O,inactive,-3.73%,inactive,inactive,inactive,–,inactive,inactive,inactive,inactive,inactive
N=S(=O)(O)Cc1noc2ccccc12,inactive,0.163%,inactive,inactive,inactive,–,inactive,inactive,inactive,inactive,inactive
CCCCCCCCCCC/C=C\C(C)(C)/C=C\CCCC(=O)O,inactive,3.47%,inactive,inactive,inactive,–,inactive,28.2 µM (active),inactive,inactive,inactive
CCCOC(=O)c1c(-c2ccccc2)nc(CC)c(C(=O)SCC)c1CCC,inactive,-5.09%,inactive,inactive,inactive,inactive,inactive,–,inactive,–,inactive
Nc1ccc(N2C(=O)c3ccccc3C2=O)c(Cl)c1,inactive,-6.09%,inactive,inactive,inactive,–,inactive,inactive,inactive,inactive,–
